Reference: ChEMBL document CHEMBL3988442, “University of Dundee, Small-Polar-MMV Screening Library” (2021)
The whole screen tested about 48,000 compounds, of which about 13,000 (27%) showed an effect of 50% or more. This is one part of the list.

system: Wolbachia pipientis; assay: Anti-Wolbachia Cell-Based Screen; type: functional; set-up: scale not given: in the data most compounds retested in dose-response had high values; conditions: 5 µM

Row | Structure (SMILES) | Percent Effect [%]
1 | CN(C)CCN1C(=O)C2(CCN(CC3CC3)CC2)c2ccccc21.O=C(O)C(F)(F)F.O=C(O)C(F)(F)F | 113.1
2 | COC(=O)NCCC(=O)NC(C)Cc1ccccc1Br (centres undefined) | -17.72
3 | Cc1noc(C)c1CN1CCO[C@H]2CNC[C@H]21.Cl.Cl | -6.613
4 | CC(C)N1CCC2(CC1)C(=O)N(c1cccnc1)c1c(F)cccc12.Cl | -0.101
5 | CC(C)NC(=O)c1ccc2c(c1)C1(CCN(C)CC1)C(=O)N2.O=C(O)C(F)(F)F | 109.7
6 | CC(=O)N1CCOCC2(CN(Cc3ccccn3)CCO2)C1.O=C(O)C(F)(F)F.O=C(O)C(F)(F)F (centres undefined) | -7.165
7 | CCOC(=O)[C@@H]1[C@@H](c2ccccc2)CN2CCN(S(C)(=O)=O)C[C@H]12 | 100.2
8 | COc1ccc(C2SCC(=O)Nc3ccsc32)cc1OC (centres undefined) | -3.857
9 | Cn1ccnc1CN1CCN2C[C@H](OCc3cccnc3)C[C@H]2C1.O=C(O)C(F)(F)F.O=C(O)C(F)(F)F.O=C(O)C(F)(F)F | -4.128
10 | Cc1ncc2c(c1C(=O)O)CCN(c1ncc(F)cn1)C2.O=C(O)C(F)(F)F | -15.02
11 | Cc1cnc(N2CCOC3(CCCN(C)C3)C2)nc1.O=C(O)C(F)(F)F (centres undefined) | -2.261
12 | Cc1nc(CN2C[C@@H]3CN(C(=O)Cc4ccccn4)C[C@@H]3C2)cs1.O=C(O)C(F)(F)F.O=C(O)C(F)(F)F | 107.4
13 | COC[C@H]1CC[C@@H]2[C@@H](CCN2Cc2ccco2)O1.O=C(O)C(F)(F)F | 137.5
14 | COCCN1CCN(Cc2cccnc2)[C@H]2CS(=O)(=O)C[C@H]21 | 6.429
15 | CN(C)Cc1cncc2c1CCN(Cc1ccoc1)C2.Cl.Cl.Cl | 105
16 | CCS(=O)(=O)N1CC[C@H](OC)[C@H]2CN(Cc3ccncc3)C[C@H]21.O=C(O)C(F)(F)F.O=C(O)C(F)(F)F | 4.967
17 | CC(Cn1cccn1)NCC(=O)NC1CCOCC1 (centres undefined) | 1.6
18 | Cc1n[nH]c2c1C(c1ccsc1)SCC(=O)N2 (centres undefined) | 0.06284
19 | O=C(O)C(F)(F)F.c1cnc(N2CCOCC3(CN(Cc4cc[nH]n4)CCO3)C2)nc1 (centres undefined) | 10.86
20 | c1ccc(O[C@@H]2CC[C@H]3[C@H]2OCCN3Cc2ccsc2)nc1 | -6.73
21 | Cc1cccc(CN2C[C@@H](NC(=O)C3CC3)[C@H]3OCCC[C@H]32)n1.O=C(O)C(F)(F)F.O=C(O)C(F)(F)F | -26.04
22 | COc1cc(CNC(C)Cn2cccn2)cc2c1OCCO2.Cl (centres undefined) | 99.62
23 | Cc1cnn(CC(C)NCC(=O)NC2CCOCC2)c1 (centres undefined) | 1.556
24 | Cn1cnc(S(=O)(=O)N2C[C@H]3CN(Cc4cccnc4)C[C@H]3C2)c1.O=C(O)C(F)(F)F.O=C(O)C(F)(F)F.O=C(O)C(F)(F)F | -11.02
